The results in this text go back to PubChem BioAssay AID504942 (Broad Institute, 2011).

Molecules are shown by their SMILES. Potency and affinity values are given separately. Active and inactive are the calls of the source. Entries that show only a call come without a potency. No rule for the calls is given here.

A short description of the test: toxicity to human HeLa cells – cell-based, 48 h, plate reader, cherry-picks, cytotoxicity control, dose response (AID 504942). The settings on record: series mostly up to 38 µM.

As to `CCOC(=O)CCCn1ncn2c(cc3occc32)c1=O`, the compound was called inactive.
In the case of `Cc1cc(NC(=O)c2cc([N+](=O)[O-])cc([N+](=O)[O-])c2C)no1`, the call was inactive.
Take `N#CC(c1ccc(Cl)cc1)c1ccc(Cl)nn1` (centres undefined): the compound was called inactive.
`Clc1ccc2scc(CN3CCCCC3)c2c1`: the result was inactive.
The value for `Cc1ccc(S(=O)c2ccc(C)cc2)cc1` was “inactive”; that for `Cc1cc(S(=O)(=O)NCC2CC2)c(Cl)cc1Cl` was “inactive”.
For the compound `N#CCn1c(C2CCCCC2)nc2ccccc2c1=O`, the compound was classed as inactive.
As for `O=C(c1cccc([N+](=O)[O-])c1)N1CC2C3C=CC(C3)C2C1` (centres undefined), the result was inactive.
With `N#CC(Sc1ccccn1)c1ccc(Cl)cc1` (centres undefined) the entry was “inactive”.
`COc1ccc(/C=C/C(=O)c2ccoc2)cc1`: the compound was called inactive.
With `Cc1cccc(C(C#N)c2ccc(Cl)nn2)c1` (centres undefined), the compound was classed as inactive.
The value for `CCOC(=O)/C=C(\C)Sc1cc(=O)oc2ccccc12` was “inactive”; that for `C=CCOC(=O)c1ccc(-n2cnc(C)n2)nc1` was “inactive”.
With `O=[N+]([O-])c1ccc(N2CCCCC2)cc1`, the compound was called inactive.
With `CCOC(=O)c1ccc(N2Cc3ccccc3C2=N)cc1`, the call was inactive.
For the compound `N#Cc1cc([N+](=O)[O-])ccc1N1CCCC1`, the compound was called inactive.
With `O=C(NC1CCSC1)c1cccc(Cl)c1` (centres undefined) the entry was “inactive”; with `CC(C)CCNC(=O)c1cccc(Cl)c1`, “inactive”; with `CCOC(=O)c1ccc(-c2ccc(C=O)o2)cc1`, “inactive”.
The value for `Cc1ccc2scc(CN3CCCC3)c2c1` was “inactive”; that for `CCOC(=O)c1cnc(-c2ccccc2)nc1N` was “inactive”; that for `O=C1C=C(c2cccc(Cl)c2)C[C@@H](c2ccc(F)cc2)C1` was “inactive”.
For the compound `O=C(NC1CCS(=O)(=O)C1)c1cccc(Br)c1` (centres undefined), the compound was classed as inactive.
For `CCOC(=O)N1CCN(c2ccc(Cl)cc2)CC1`, the result was inactive.
The value for `CC(C)N=C(NC#N)SCc1ccccc1F` was “inactive”; that for `CC(C)(C)NC(=O)c1cc(Cl)ccc1[N+](=O)[O-]` was “inactive”.
The value for `CO/N=C/c1cn(-c2ccc(Cl)cc2)nn1` was “inactive”; that for `CCNC(=O)COc1ccc2ccccc2c1` was “inactive”; that for `COc1ccc(N2CCN(C(=O)c3ccc(Br)o3)CC2)cc1` was “inactive”.
